The structures appear in SMILES notation. In all, about 1,300 compounds went through this assay and about 460 (35%) were called active. Inconclusive results (about 39%) are left out. Calls follow the shape of the dose curve; as a rule, active = well fitted inhibition curve with a large enough effect; inconclusive = small, poorly fitted or top-dose-only effect; inactive = flat fitted curve, though single readings scatter. The list shows a part of the results.

Chain of Protein phosphatase EYA2 (Homo sapiens) (O00167 whole entry, looked up, the tested form may be a part): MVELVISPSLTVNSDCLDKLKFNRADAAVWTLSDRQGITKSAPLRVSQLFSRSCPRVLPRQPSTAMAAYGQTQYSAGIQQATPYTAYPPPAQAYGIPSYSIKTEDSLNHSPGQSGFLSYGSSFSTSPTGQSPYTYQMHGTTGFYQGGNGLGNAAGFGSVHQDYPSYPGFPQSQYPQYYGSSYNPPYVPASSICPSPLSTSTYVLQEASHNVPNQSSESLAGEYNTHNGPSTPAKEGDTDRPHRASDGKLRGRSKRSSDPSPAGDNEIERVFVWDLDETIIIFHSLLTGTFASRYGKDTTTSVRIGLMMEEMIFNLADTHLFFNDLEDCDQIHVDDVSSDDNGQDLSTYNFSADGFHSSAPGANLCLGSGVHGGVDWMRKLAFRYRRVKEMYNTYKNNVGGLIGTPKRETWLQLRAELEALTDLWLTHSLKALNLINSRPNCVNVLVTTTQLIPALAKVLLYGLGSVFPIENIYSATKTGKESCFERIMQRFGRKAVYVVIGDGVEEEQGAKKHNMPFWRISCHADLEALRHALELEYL

For the assay, the target named is Protein phosphatase EYA2 (Homo sapiens) (UniProt O00167). Nature of the assay: qHTS for Inhibitors of the Phosphatase Activity of Eya2: Confirmatory Assay for Cherry-picked Compounds. Also: nearly all actives have a fitted effect of over 65% in size. As to conditions: purified EYA2 phosphatase activity, qHTS confirmation; series mostly up to 46.1 µM. From the text:
The Eya protein family is an essential co-activator of the Six1 transcription factor. Six1 is a developmental gene that is abnormally re-expressed in a large percentage of breast cancers. This over-expression plays a causal role in the initiation and metastatic development of breast cancers. The Eya family of protein is also found to contain a unique HAD phosphatase domain with protein tyrosine phosphatase activity which can potentially play a role in Six1-mediated breast tumorigenesis. Recently, Eya2 is found to dephosphorylate the histone variant H2AX and direct cells towards DNA repair instead of apoptosis in the event of DNA damage.
A 1536 well format, fluorescence based qHTS assay was developed and used to target the phosphatase activity of Eya2 (AID 488837). Inhibitors found against Eya2 could serve as potential therapeutic tools to inhibit Six1-mediated breast tumorigenesis and to increase the efficiency of radiation and certain chemo therapy. This assay assessed the activity of the primary screen cherry-picked compounds against Eya2. Inhibition is the desired outcome for this assay.
NIH Chemical Genomics Center [NCGC]
NIH Molecular Libraries Probe Centers Network [MLPCN]
Assay Submitter (PI): Rui Zhao, University of Colorado Denver
Eya2 enzyme and 3-O-methyl-fluorescein phosphate (OMFP) substrate working solutions were reconstituted in the buffer reagent consist of 50 mM HEPES pH 7.5, 50 mM NaCl, […], 0.05% BSA and 1 mM DTT. One and a half microliter of 0.2 uM Eya2 working solution was dispensed in a 1536 well Greiner plate (black, medium bind). Twenty-three nanoliter of test compounds and control compound EGTA was transferred to the assay plate using the Kalypsys robotic system equipped with a 1536 pin head. The plate was incubated at room temperature for 10 minutes. One and a half microliter of the 50 uM the OMFP substrate was then dispensed to the assay plate and incubated at room temperature for additional 10 min. The fluorescence signal was read using the PerkinElmer ViewLux plate reader using a 485 nm excitation and 525 nm emission filters. The data was normalized to the positive control for maximum inhibition and DMSO treated wells as negative control.
On the technique in general: In qHTS, concentration-response curves come from the screen itself.
For `O=c1[nH][nH]cc1C=Nc1cc(Cl)ccc1O`, the Potency was 5.36 µM (active).

As to `Clc1ccc(-c2ccc(CNCc3ccccn3)o2)cc1`, the Potency is 15.1 µM (active). The figure for `CN1CCN(C(c2ccccn2)c2cc(Cl)c3cccnc3c2O)CC1` (stereo not given) is 2.39 µM (active); for `O=C(/C=C/c1ccccc1)Oc1ccc(C(=S)N2CCOCC2)cc1` it is 1.51 µM (active); for `Cc1ccc(SCc2nc(N)nc(Nc3ccccc3C)n2)cc1C` it is “inactive”. The same measure for `COc1ccc(OC)c(Nc2nc(-c3sc(N)nc3C)cs2)c1`: 8.49 µM (active); for `Cc1ccc(Nc2nc(NCCO)nc3c2cnn3C)cc1Cl`: 7.57 µM (active); for `Cc1cccc(C)c1OCc1cc(C(=O)N2CCN(c3ccccc3)CC2C)no1` (stereo not given): “inactive”. On to `CN(C)c1ccc(/C=C/c2ccnc3ccc(-c4ccccc4)cc23)cc1`, for which the Potency is 21.3 µM (active). Consider `CCCCC1=CC2=C(c3ccco3)C(=O)C(C)(OC(=O)c3ccc(OC)cc3)C(=O)C2=CN1CCc1ccccn1` (stereo not given), for which the Potency entry was “inactive”. As for `CC(C)[C@H](NC(=O)c1ccccc1)C(=O)NC1CCCCCCC1`, the Potency result is “inactive”.

As for `CCOC(=O)c1cc2c(N)c(C(=O)c3ccc(Br)cc3)sc2[nH]c1=O`, the Potency is 1.9 µM (active). The entry for `CCOc1ccc(Nc2nc(N)nc(CN(C)C3CCCCC3)n2)cc1` is “inactive”; for `Cn1nc([N+](=O)[O-])nc1Sc1cccc2cccnc12` it is 1.9 µM (active); for `COc1ccc(C(=O)Nc2ccc3nc(C)sc3c2)cc1S(=O)(=O)N1CCOCC1` it is 16.9 µM (active). As for `CSc1ccc(CNc2ncc(-c3cccc([N+](=O)[O-])c3)n2C)cc1`, the Potency was 19 µM (active). The figure for `O=C(Oc1ccc(C(=S)N2CCOCC2)cc1)c1ccccc1` is 16.9 µM (active); for `CN(Cc1ccccc1F)c1nc(-c2cccnc2)nc2ccccc12` it is “inactive”; for `CCC(C)Nc1nc(-c2ccccn2)nc2ccccc12` (stereo not given) it is 8.49 µM (active). The entry for `COc1ccc(CC(CC(=O)O)C(=O)Nc2ccc(Cl)c(Cl)c2)cc1` (stereo not given) is “inactive”; for `Cc1c(NC(=O)/C(C#N)=C/c2ccc(-c3cc(Cl)ccc3Cl)o2)c(=O)n(-c2ccccc2)n1C` it is 7.57 µM (active). The same measure for `CNc1ccc(C=C2C=Cc3ccccc32)cc1`: 15.1 µM (active); for `O=C1/C(=C/c2ccco2)SC(=S)N1c1cccnc1`: 12 µM (active).

Regarding `O=C(Nc1ccc2nc(-c3ccco3)c(-c3ccco3)nc2c1)N1CCCC1`, the Potency was 7.57 µM (active). The figure for `COc1ccc(Nc2nc(-c3c(C)nc4ncccn34)cs2)cc1` is 3.38 µM (active); for `CCOC(=O)C1CCN(C2=C(NS(=O)(=O)c3ccc(Br)cc3)C(=O)c3ccccc3C2=O)CC1` it is 3.79 µM (active). As for `CN(C)c1ccc(C2C=Cc3ccccc32)c2ccccc12` (stereo not given), the Potency was 9.53 µM (active). With `Cc1[nH]c2ccc(C(=O)OC(C)C(=O)N(C)c3ccccc3)cc2c1C` (stereo not given), the Potency entry is “inactive”. The same measure for `CN1C=C/C(=C\c2cc[n+](C)c3ccccc23)c2ccccc21`: 16.9 µM (active); for `CN(C)c1ccc(C(=C2C=CC(=[N+](C)C)C=C2)c2c(O)c(S(=O)(=O)[O-])cc3cc(S(=O)(=O)O)ccc23)cc1`: 7.57 µM (active); for `CC(=O)Nc1ccc2nc(C3CC3)n(Cc3ccc(Cl)cc3)c(=O)c2c1`: “inactive”. The entry for `COc1cc(C(C(=O)NC2CCCCC2)N(C(=O)Cc2c[nH]c3ccccc23)c2ccc(C)cc2)cc(OC)c1OC` (stereo not given) is “inactive”; for `CN(C)c1ccc(/C=C2\C=Cc3cc(N)ccc32)cc1` it is 8.49 µM (active); for `COc1cc2nc(/C=C/c3ccc(N(C)C)cc3)sc2cc1SC` it is 19 µM (active). The same measure for `CC(=O)Nc1ccc(S(=O)(=O)Nc2cccc3cccnc23)cc1`: 4.78 µM (active); for `CCOC(=O)C1CCCN(C2=C(NS(=O)(=O)c3ccc(Br)cc3)C(=O)c3ccccc3C2=O)C1` (stereo not given): 9.53 µM (active); for `CN(C)c1ccc(/C=C2\c3ccccc3-c3ccc(N(C)C)cc32)cc1`: 5.36 µM (active). In the case of `O=C(NN1C(=O)/C(=C\c2ccc(O)c([N+](=O)[O-])c2)SC1=S)c1ccccc1Cl`, the Potency was 12 µM (active). The figure for `CC(SC1=NCCS1)C(=O)Nc1nnc(-c2ccc(Br)cc2)s1` (stereo not given) is 6.01 µM (active); for `O=S(c1cc(Cl)cc(Cl)c1O)c1cc(Cl)cc(Cl)c1O` it is 1.35 µM (active); for `Cc1nc(COC(=O)c2c(C)nn(-c3ccccc3)c2C)cs1` it is “inactive”.

On to `COc1cc(NC(=O)CN2C(=O)CSc3ccc(S(=O)(=O)N4CCCC4)cc32)cc(OC)c1`, for which the Potency was 5.36 µM (active). On to `O=C(O)c1ccccc1NC(c1ccccc1)c1ccc2cccnc2c1O` (stereo not given), for which the Potency was 3.38 µM (active). The figure for `COc1ccccc1CNC(=O)CSc1ccc(-c2ccccn2)nn1` is 12 µM (active). The figure for `S=C(NCCCc1cnc[nH]1)NCCCN(Cc1ccc(Cl)cc1)c1ccc(-c2ccccc2)cn1` is 16.9 µM (active). The figure for `O=C(CCS(=O)(=O)c1ccc(F)cc1)Nc1nc(-c2ccccn2)cs1` is 13.5 µM (active); for `CN(C)c1ccc(/C=C/C=C2/C=Cc3ccccc32)cc1` it is 4.26 µM (active); for `O=C(Oc1ccc(C(=S)N2CCOCC2)cc1)c1ccc(F)cc1` it is 7.57 µM (active).

Consider `O=C(O)/C=C/C(=O)Nc1ccc2c(c1)C(=O)c1ccccc1C2=O`, for which the Potency is 16.9 µM (active). The entry for `CCc1ccc(-c2csc(NC(=O)C3CC(=O)N(c4ccc5c(c4)OCCO5)C3)n2)cc1` (stereo not given) is “inactive”; for `CN(C)c1ccc(C(=C2C=CC(=[N+](C)C)C=C2)c2ccc(N(C)C)cc2)cc1` it is 6.01 µM (active). The figure for `O=C(O)c1ccc2c(c1)C(=O)N(c1ccc(/C=C/C(=O)c3ccccc3)cc1)C2=O` is 19 µM (active); for `CSc1cccc(NC(=O)CCCOc2cc(=O)n(C)c3ccccc23)c1` it is “inactive”.

Turning to `O=C(O)CCc1c2ccc(=O)c(O)c-2oc2c(O)c(O)ccc12`, the Potency is 1.69 µM (active).

Regarding `CC(=O)Nc1ccc(OC(=O)c2cc3cc(Br)ccc3oc2=O)cc1`, the Potency is 7.57 µM (active).

Turning to `COc1cc([C@H]2Oc3cc([C@H]4Oc5cc(O)cc(O)c5C(=O)[C@@H]4O)ccc3O[C@@H]2CO)ccc1O`, the Potency entry is “inactive”.

Take `O=C(Nc1nc2ccc(F)cc2s1)C1=NN(c2ccccc2)C(=O)CC1`: the Potency result is “inactive”. On to `Cc1ccccc1OCCn1cc(C(=S)N2CCN(C)CC2)c2ccccc21`, for which the Potency was 16.9 µM (active). The same measure for `CCC(C)C(CO)NC(=O)/C=C/[C@H]1O[C@@H](n2cnc3c(NC(=O)c4ccccc4)ncnc32)[C@H](O)[C@@H]1O` (stereo not given in full): “inactive”; for `Cc1ccc(S(=O)(=O)Nc2c(C)n(C)n(-c3ccccc3)c2=O)cc1C(=O)OC(C)C(=O)N(C)c1ccccc1` (stereo not given): “inactive”; for `O=C(/C=C/c1ccccc1)Oc1cccc2cccnc12`: 6.75 µM (active). The same measure for `Cc1nn2c(c1-c1ccccc1)NC1=C(C(=O)CCC1)C2c1ccccc1` (stereo not given): “inactive”; for `Cc1cc(OC(=O)c2ccc(Cl)cc2)cc(=O)n1C`: 2.39 µM (active); for `O=C(O)c1c(C(=O)N2N=C3/C(=C/c4ccccc4)CCCC3C2c2ccccc2)cccc1[N+](=O)[O-]` (stereo not given): “inactive”.

Take `CCN(CC)c1ccc(NC(=O)c2ccc3c(c2)c(C)c(C)n3C)cc1`: the Potency was 13.5 µM (active). The figure for `Cc1cccc(N2CC(C(=O)OCC(=O)c3ccc(OC(=O)c4cccs4)cc3)CC2=O)c1C` (stereo not given) is 9.53 µM (active); for `CN(C)C1=C2C=CC=CC2/C(=C2/C=Cc3ccccc32)C=C1` (stereo not given) it is 8.49 µM (active). The same measure for `Cc1oc2c(Cl)c(Cl)c(O)c(CN(C)C)c2c1C(=O)c1ccc(Cl)cc1`: 19 µM (active); for `COc1ccc(C(NC(C)=O)c2ccc3cccnc3c2O)cc1OC` (stereo not given): 1.69 µM (active); for `CCCc1ccc(C#N)c(SC2CC(=O)N(c3ccc(OC)cc3)C2=O)n1` (stereo not given): “inactive”.

Regarding `CC(C)(C)C(=O)[C@H]1[C@H](c2ccccc2)[C@@]2(N=C(c3ccccc3)OC2=O)C2c3ccccc3C=NN21` (stereo not given in full), the Potency entry is “inactive”.

`C[C@@]12CCC=C[C@H]1[C@H](c1ccc3ccccc3c1/C=C/c1ccccc1)N(Cc1ccccc1)C2=O`: the Potency result was “inactive”. The same measure for `O=C1C(=O)C(c2ccc(O)cc2O)Oc2cc(O)cc(O)c21` (stereo not given): 8.49 µM (active). The same measure for `O=C1C(N2CCOCC2)=Cc2cccc3cccc1c23`: 19 µM (active); for `NC(=O)[C@@H]1CC2(CC(c3cccc(NC(=O)COc4ccc(Cl)cc4)c3)=NO2)CN1C(=O)COc1ccc(Cl)cc1` (stereo not given in full): “inactive”. With `Cc1ccc(S(=O)(=O)N2c3ccccc3-c3c(ssc3=S)C2(C)C)cc1`, the Potency is 15.1 µM (active). With `CC1=C(/C=C/C(C)=C/C=C/C(C)=C/C(=O)Nc2ccc(O)cc2)C(C)(C)CCC1`, the Potency entry is “inactive”. Take `Oc1ccc(-c2nc3c4c(ncn3n2)-c2ccccc2CC42CCCC2)cc1`: the Potency result was “inactive”. The same measure for `O=c1c(O)cccc2cc(O)c(O)c(O)c12`: 8.49 µM (active).

In the case of `Cn1cc(SCC(=O)Nc2ccc3c(c2)OCCO3)c2ccccc21`, the Potency result was “inactive”. The same measure for `CCN1CCN(c2ncnc3scc(-c4ccc(C)cc4)c23)CC1`: “inactive”; for `CN(C)c1ccc(C=C2c3ccccc3-c3ccccc32)cc1`: 7.57 µM (active). The figure for `Cc1nnc2sc(SCC(=O)Nc3ccc(Br)cc3)nn2c1=O` is 4.78 µM (active); for `O=C(CN1C(=O)c2ccccc2C1=O)Nc1nc(-c2cccc([N+](=O)[O-])c2)cs1` it is “inactive”; for `CN(C)C(C)(C)C#CC(O)(c1ccccc1)c1ccccc1` it is “inactive”. On to `CCCCC(=O)NC(c1ccco1)c1cc(Cl)c2cccnc2c1O` (stereo not given), for which the Potency was 3.38 µM (active). The same measure for `COc1ccc(C(=O)Nc2nnc(-c3ccccc3)o2)cc1OC`: 19 µM (active); for `COCc1nnc(NC(=O)c2ccc(S(=O)(=O)N3CCOCC3)cc2)o1`: “inactive”; for `Cc1cc(C(=O)COC(=O)c2cccnc2Cl)c(C)n1-c1c(C)n(C)n(-c2ccccc2)c1=O`: “inactive”. The figure for `O=C(Nc1nc(-c2ccco2)c(-c2ccco2)s1)C1CC(=O)N(c2ccc3c(c2)OCCO3)C1` (stereo not given) is 19 µM (active). The figure for `O=C(Oc1ccc2c(c1)OCC2=O)c1ccc(Cl)cc1` is 2.39 µM (active); for `COc1ccc(C(=O)Nc2nc(-c3ccccn3)cs2)cc1S(=O)(=O)N1CCOCC1` it is 1.51 µM (active); for `COc1cccc(N2CCN(c3ccc4nnc(CCC(=O)Nc5cccc(C(C)=O)c5)n4n3)CC2)c1` it is “inactive”. Consider `Cc1cccc(NC(=S)N(CCN2CCOCC2)Cc2cc3cc4c(cc3[nH]c2=O)OCCO4)c1`, for which the Potency entry was “inactive”. The same measure for `O=C(CSc1ccc2nnc(-c3ccccn3)n2n1)Nc1ccccc1`: 16.9 µM (active).

(Values after PubChem BioAssay AID720540 (National Center for Advancing Translational Sciences (NCATS), 2013).)
